Screening data: PubChem, several laboratories
pPAFAH inh: pPAFAH (human) enzyme inhibition; Q13093; recombinant pPAFAH, FP-rhodamine probe fluorescence polarization; inhibition, % at 3.39 µM; 1.5% of 330,000 active;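 active = inhibition above the mean inhibition across the screen plus 3 SD, cut at about 25% in these data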;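 also: inhibitors block binding of the rhodamine activity-based probe so polarization drops; 0% = enzyme with DMSO and 100% = wells lacking pPAFAH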
PAFAH2 inh: inhibitors of human PAFAH2; Q99487; recombinant PAFAH2, FP-rhodamine activity probe, fluorescence polarization; inhibition, % at 3.39 µM; 0.99% of 340,000 active;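 active = inhibition above the mean over all tested compounds plus 3 SD, cut at about 30% in these data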;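 also: inhibitors block probe labeling of enzyme so polarization drops; 0% = enzyme with DMSO and 100% = wells lacking PAFAH2 protein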
PfM18AAP inh: PfM18AAP enzyme inhibition; recombinant PfM18AAP, H-Glu-NHMec fluorogenic cleavage; inhibition, % at 7.35 µM; 1.2% of 290,000 active; AID 1822;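 active = inhibition above the campaign mean inhibition over all tested compounds plus 3 SD, cut at about 28% in these data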;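 also: 0% = plate median of test compound wells and 100% = 2 mM ZnCl2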
DSG3 Ab inh: blocks pemphigus antibody binding to human desmoglein-3; DSG3-coupled beads, scFv-anti-DSG3-GFP binding, flow cytometry; hits give low values; P32926; AID 588358; 0.48% of 310,000 active; binding (percent of control), % at 10 µM;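 active = binding more than 3 SD below its plate's average and above zero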;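 also: hits lower antibody fragment binding to DSG3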
PAFAH1B3 inh: PAFAH1B3 (human) inhibition. Q15102. inhibition, % at 3.39 µM. 0.28% of 340,000 active. recombinant PAFAH1B3, FP-rhodamine probe, fluorescence polarization;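 active = inhibition above the screen-wide average of all tested compounds plus 3 SD, cut at about 25% in these data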;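 also: 0% = enzyme with DMSO only and 100% = wells lacking PAFAH1B3 protein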
Target sequence (Q15102 whole entry, looked up): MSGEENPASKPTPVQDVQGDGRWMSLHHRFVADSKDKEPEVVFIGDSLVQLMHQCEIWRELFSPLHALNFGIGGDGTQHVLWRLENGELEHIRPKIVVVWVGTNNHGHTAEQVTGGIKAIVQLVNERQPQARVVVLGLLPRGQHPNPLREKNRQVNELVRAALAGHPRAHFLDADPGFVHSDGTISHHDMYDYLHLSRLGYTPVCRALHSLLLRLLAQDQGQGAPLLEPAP
PAFAH1B2 inh: inhibitors of human PAFAH1B2 | P68402 | recombinant PAFAH1B2, FP-rhodamine activity probe, fluorescence polarization | inhibition, % at 3.39 µM | 1.2% of 340,000 active | AID 492953;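 active = inhibition above the mean of all tested compounds plus 3 SD, cut at about 24% in these data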;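 also: 0% = enzyme with DMSO and 100% = wells lacking PAFAH1B2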
Target sequence (P68402 whole entry, looked up): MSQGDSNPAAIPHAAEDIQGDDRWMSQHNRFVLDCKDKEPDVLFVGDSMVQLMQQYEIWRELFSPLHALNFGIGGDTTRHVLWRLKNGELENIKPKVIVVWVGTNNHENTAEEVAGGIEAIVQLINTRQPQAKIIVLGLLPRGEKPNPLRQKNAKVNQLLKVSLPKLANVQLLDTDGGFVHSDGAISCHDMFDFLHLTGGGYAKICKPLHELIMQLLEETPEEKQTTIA
* hit, by the source's call; nt = no result given. Compounds with a hit are over-represented: about 3.8% of the library has one in this group of screens.

SMILES | pPAFAH inh | PAFAH2 inh | PfM18AAP inh | DSG3 Ab inh | PAFAH1B3 inh | PAFAH1B2 inh
COc1c(Cl)cc(Cl)cc1/C=C/C(=O)c1ccc(NC(=O)c2cccs2)cc1 | 18 | -70 | -2 | 98 | -59 | -28
O=C(COC(=O)C12CC3CC(CC(Br)(C3)C1)C2)Nc1cccc(S(=O)(=O)N2CCOCC2)c1 | 1 | 2 | nt | nt | 2 | 31*
COc1ccc(NS(=O)(=O)c2ccc(N3CCCC3)c(NC(=S)Nc3ccc(SC(F)F)cc3)c2)cc1 | 34* | 4 | 12 | 95 | -2 | 1
COc1ccc(NC(=S)NCCc2ccccc2)c(C)c1 | 3 | -1 | -2 | nt | 1 | 5
CC1CCc2c(sc(NC(=O)c3cccn3C)c2C(N)=O)C1 (stereo unspecified) | 29* | 5 | nt | 90 | 3 | -5
O=C(O)c1ccc(S(=O)(=O)N(Cc2ccc(F)cc2)C2CCCCC2)cc1 | 3 | 0 | 12 | 103 | -2 | 26*
CCOc1cccc(CNCCO)c1OCc1ccc(Cl)cc1Cl | -1 | 0 | 2 | 105 | 1 | 6
N#CC1=C(SCC(=O)NC23CC4CC(CC(C4)C2)C3)NC(=O)C(C#N)C12CCCCC2 (stereo unspecified) | 7 | 33* | 0 | 106 | 2 | 37*
O=C(Nc1ccc(Oc2ccccc2)cc1)c1ccc(Cn2c(=O)[nH]c3ccsc3c2=O)cc1 | -11 | -17 | 2 | 51* | -11 | 6
Cc1cc(=O)[nH]c(SCC(=O)Nc2ccc(F)cc2)c1C#N | 2 | nt | 4 | 103 | nt | nt
COC(=O)c1sc(-c2ccccc2)cc1NC(=O)c1cc(OC)cc(OC)c1 | 3 | -4 | -2 | 98 | 4 | 0
COc1ccc(NC(=O)C2CCCN(S(=O)(=O)c3cccnc3)C2)c(OC)c1 (stereo unspecified) | 2 | 8 | 4 | 110 | 2 | 4
O=C1OC(c2ccco2)=N/C1=C\c1ccc(-c2cccc(C(F)(F)F)c2)o1 | 27* | 10 | 6 | 91 | 3 | 1
O=C(C[C@H]1C(=O)N(Cc2ccccc2)C[C@@H]1Cc1ccccc1)Nc1ccc(Br)cc1 | nt | nt | nt | 97 | nt | nt
CCOC(=O)Cc1csc(NC(=O)c2sc3nc4ccc(C)cc4cc3c2N)n1 | 9 | -5 | 5 | 125 | 12 | -2
O=C(/C=C/c1ccc(S(=O)(=O)N2CCOCC2)cc1)N1CCCCC1 | nt | 0 | nt | 101 | 8 | 4
Oc1ccc(Nc2nc3ccccc3nc2Nc2ccc(O)cc2)cc1 | 11 | -35 | -4 | 99 | 40* | 27*
CCOC(=O)CCCN(c1[nH]c(C)c(C)c1C#N)S(=O)(=O)c1ccc(C)cc1 | nt | nt | nt | 108 | nt | nt
CCCCCSc1nnc(-c2cc(Br)ccc2N)c(=O)[nH]1 | 6 | 11 | 9 | 81 | 8 | 27*
O=C(CCCc1ccccc1)Nc1cccc(C(=O)O)c1 | -2 | 7 | 2 | 95 | 8 | 25*
N#CC1(C#N)C(c2ccccc2)OC23CCCCCC2C1(C#N)C(=N)O3 (stereo unspecified) | 4 | 12 | 2 | 99 | -2 | 3
CN(C)c1ccc(C(=O)N2CCCC(CCC(=O)N3CCN(c4ccccn4)CC3)C2)cc1 (stereo unspecified) | 26* | 2 | 4 | nt | 5 | 4
N#CCC(=O)Nc1ccc(C(=O)OCC(=O)NNC(=O)c2ccc(Cl)cc2)cc1 | 12 | 16 | nt | 102 | -6 | 3
COc1ccc(C2Nc3ccccc3C(=O)N2NS(C)(=O)=O)cc1 (stereo unspecified) | 3 | 3 | -12 | 106 | 8 | -2
CC(=O)N1CCN(c2ccc(NC(=O)c3cc4ccccc4o3)cc2)CC1 | 26* | -4 | -5 | 91 | 1 | 3
CCOC(=O)c1ccc(NC(=O)N2CCN(S(C)(=O)=O)CC2)cc1 | 1 | 8 | -19 | 96 | 3 | 0
O=Cc1cccc(OC(=O)/C=C/c2ccco2)c1 | 30* | 15 | 17 | 111 | 9 | 5
CCOC(=O)C1CCCN(C(=O)CCc2nnc(-c3ccc(C(C)=O)s3)o2)C1 (stereo unspecified) | -2 | -6 | 5 | nt | 5 | -7
COc1ccc(NS(=O)(=O)c2cccc(NC(=O)CCS(=O)(=O)c3ccccc3)c2)cc1 | 34* | 8 | 1 | 95 | 0 | 3
O=C(CSc1ccccc1)NCCc1ccccc1 | 15 | 4 | -3 | 116 | 2 | 13
